Nrf2 activator: activators of Nrf2 (ARE) signaling. Potency, µM (titrated, usually from 46.1 µM), actives largely listed as activators. AID 624171. AREc32 ARE-luciferase reporter (MCF7-derived line), luminescence, 24 h. 410,000 compounds, 0.31% hits; note: nearly all actives have a fitted effect of over 65% in size
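AREc32 cells carrying an ARE-driven firefly luciferase, 1000 cells/well in OPTI-MEM with 5% FBS, dosed after overnight attachment and incubated 24 hr at 37 deg C. Steady-Glo luminescence read after 30 min at RT.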
IL2 activator: activators of IL-2; 360,000 compounds, 0.065% hits; activation, % (series mostly up to about 46 µM); AID 652025; IL-2 activation reporter assay, cell-based qHTS; stimulated with anti-CD3/CD4/CD28 beads; in transgenic mouse T cells; in the data active = activation above about 50%; inconclusive = mostly about 30% to 49%
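Unstimulated transgenic mouse T cells, 750 per well, received compound and, after 60 minutes, anti-CD3/anti-CD4 bead plus anti-CD28 stimulation. EGFP and DsRed were quantified after 18 hours.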
Nrf2 inh: Nrf2 pathway inhibition; 360,000 compounds, 2.1% hits; A549 ARE-Fluc reporter, luciferase luminescence, 18-24 h; Potency, µM (series often up to 46 µM), hits mostly inhibitors; note: nearly all actives have a fitted effect of over 60% in size
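Concentration-response testing used A549 ARE_Fluc cells at 5000 cells/well. Following an 18-24 h compound incubation, viability was read by fluorescence (Ex 405/Em 525) and luciferase output by luminescence.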
A549 tox: kills or reduces viability of A549 cells in Nrf2 counter-screen; Potency, µM (highest dose often 46 µM), actives largely listed as inhibitors; 390,000 compounds, 0.16% hits; A549 ARE-Fluc cells, CellTiter-Fluor viability, 18-24 h
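A549 ARE_Fluc cells in 5% FBS OPTI-MEM were exposed to compounds in concentration-response for 18-24 h at 37 deg C. Viability was read by CellTiter-Fluor fluorescence (Ex 405/Em 525) after 30 min, before the luciferase read.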
Numbers stand for hits; . = inactive; ? = inconclusive; / = no result given; ! = not active in a repeat. This is a sample that favours compounds with a hit; in the whole collection about 2.3% have one here. Unless noted, calls come from the whole dose curve; as a rule, active = well fitted curve in the direction sought with a large enough effect; inconclusive = small, poorly fitted or top-dose-only effect, or another doubt; inactive = no such curve, though single readings can be large; an effect the other way counts as inactive or inconclusive.

SMILES	Nrf2 activator	IL2 activator	Nrf2 inh	A549 tox
O=C(Nc1ccccc1)N1CCN(c2cccc(C(F)(F)F)c2)CC1	.	.	23.1µM	.
COc1ccc(N2CCN(C(=O)COC(=O)c3cccc(S(=O)(=O)Nc4cccc(C)c4)c3)CC2)cc1	.	.	26µM	.
COc1ccc(-c2noc(CSc3nnc(C)n3-c3cccc(C)c3)n2)cc1	.	/	?	.
Cc1ccc2oc(=O)c3cc(C(=O)Nc4ccc(C)c(F)c4)sc3c2c1	.	/	.	.
COc1ccc(OC)c(NC(=O)Cn2c(=O)cc(C)c3c(C)nn(-c4cccc(Cl)c4C)c32)c1	.	/	20.6µM	?
COc1ccc(S(=O)(=O)N2CCOC2CNC(=O)C(=O)NCCc2c[nH]c3ccccc23)cc1C (configuration not stated)	.	.	?	.
O=C(Nc1ccc(N2CCN(Cc3ccccc3F)CC2)cc1)c1ccc([N+](=O)[O-])o1	?	.	23.1µM	16.4µM
O=C(Nc1ccccc1N1CCCC1)c1ccc([N+](=O)[O-])o1	?	.	16.4µM	?
N#C/C(=N\Nc1cccc(Cl)c1)C(=O)c1ccccc1	.	.	?	18µM
Cc1c(C(=O)NCc2ccccc2Cl)sc2nc3n(c(=O)c12)CCCC3	.	/	.	.
Cc1ccc2nc(NC(=O)c3cc(-c4ccco4)nc4ccccc34)sc2c1	.	.	23.1µM	.
COC(=O)c1ccc(Cl)cc1N(Cc1c(F)cccc1Cl)S(C)(=O)=O	.	.	18.4µM	?
CSc1ccccc1NC(=O)CSc1n[nH]c(C)c1[N+](=O)[O-]	.	.	.	.
CCN(Cc1ccccc1)C(=O)c1cccc(OC2CCN(C(=O)C3CC3)CC2)c1	.	.	?	.
Cc1ccccc1S(=O)(=O)Cc1ccc(C(=O)N2CCN(c3cccc(Cl)c3)CC2)o1	.	/	18µM	.
N#Cc1c(NCc2ccccc2)ccnc1NCc1cccnc1	.	.	6.51µM	.
Cc1cccc(NC(=O)Cn2c(=O)n(CCCS(=O)(=O)C3CCCCC3)c(=O)c3ccccc32)c1	.	/	.	.
COc1ccc(S(=O)(=O)N2CCOC2CNC(=O)C(=O)NCCc2c[nH]c3ccccc23)cc1 (configuration not stated)	.	.	7.31µM	.
Cc1ccc(-n2c(O)c(/C=N/Nc3ccc(S(=O)(=O)N4CCOCC4)cc3[N+](=O)[O-])c3ccccc3c2=O)c(C)c1	.	.	18.4µM	?
N/C(=N\OC(=O)c1cccc(F)c1)c1ccccc1	11.2µM	.	?	.
S=C(N/N=C/c1ccco1)NC1CC2CCC1C2 (configuration not stated)	12.6µM	.	?	.
Cc1cc2oc(=O)cc(Cn3ncc(Cl)c(Cl)c3=O)c2cc1Cl	4µM	.	?	?
CCOc1ccc(NC(=O)Cn2c(=O)cc(C)c3c(C)nn(C)c32)cc1	.	/	13µM	.
CCOc1cc(C(=S)N2CCOCC2)ccc1OS(=O)(=O)c1ccc(NC(C)=O)cc1	.	.	9.2µM	.
COc1cccc(NC(=O)c2cn(C3CCCCC3)c(=O)c3c2c2ccccc2n3C)c1	.	/	.	.
SMILES	Nrf2 activator	IL2 activator	Nrf2 inh	A549 tox
O=C1c2c(O)ccc(O)c2C(=O)c2c(NCCNCCO)ccc(NCCNCCO)c21	.	.	?	13µM
COc1cccc(-c2cc(C(=O)Nc3ccc(F)cc3)[nH]n2)c1	.	/	2.59µM	.
CCc1ccccc1NC(=O)CN1C(=O)COc2ccc(S(=O)(=O)Nc3ccccc3)cc21	.	/	.	.
Cc1ccc(C)c(CN2CCC(CNC(=O)C(CC(C)C)N3Cc4ccccc4C3=O)CC2)c1 (configuration not stated)	.	/	?	.
C=C(C(=O)c1ccccc1)C(CC(=O)c1ccccc1)c1ccccc1 (configuration not stated)	.	.	23µM	?
Cc1cc(=O)n(CC(=O)Nc2ccc(Cl)c(Cl)c2)c(-n2nc(C)cc2C)n1	.	/	/	.
COc1ccccc1Nc1nn2c(=O)c3ccc(C(=O)NCCCOC(C)C)cc3nc2s1	.	/	.	.
CC(=O)c1c(C)[nH]c(C(=O)OCC(=O)NCC(C)C)c1C	.	.	10.3µM	.
Cn1c(=O)c2c(nc(N3CCOCC3)n2Cc2ccc(Br)cc2)n(C)c1=O	.	/	.	.
COc1ccc(/C=C2\SC(=S)N(CCC(=O)N3CCCCC3)C2=O)cc1	.	.	.	.
CCN1c2ccccc2-c2nc(SCC(=O)Nc3c(C)cc(C)cc3C)ncc2S1(=O)=O	.	/	.	?
CC(OC(=O)c1ccc(NC(=O)CC#N)cc1)C(=O)NC(c1ccccc1)c1ccccc1 (configuration not stated)	.	.	.	.
O=[N+]([O-])c1ccc(-c2csc(Nc3ccccc3)n2)cc1	/	/	?	.
COc1cccc(CC(=O)n2nc(N)c3cc4ccc(OC)cc4nc32)c1	.	.	.	.
Cc1ccc(OCCN2CCN(C(=O)CCC(=O)Nc3nnc(C(C)C)s3)CC2)cc1	.	.	12µM	?
FC(F)(F)c1ccc(C2[C@H]3CN(Cc4ccc(-c5ccccc5)cc4)[C@H](c4ccccc4)C34CC2(c2cccnc2)C4)cc1 (some centres not stated)	.	.	.	.
O=C(CCS(=O)(=O)c1ccc(F)cc1)Nc1nc(-c2ccncc2)cs1	15.8µM	.	.	.
O=C(CC1C(=O)NCCN1Cc1ccc(-c2ccccc2)cc1)NCC1CC1 (configuration not stated)	.	.	23µM	?
CCCNC(=O)c1c(C)nn(-c2cccc(C)c2)c1-n1cccc1	.	/	?	.
COc1ccc2c(c1)c1c(c(=O)n(Cc3ccccc3)c(=O)n1CC(=O)Nc1cc(C)cc(C)c1)n2C	.	/	.	.
COc1ccc(Cn2nnnc2C(c2ccccn2)N2CCN(c3ccc(O)cc3)CC2)cc1 (configuration not stated)	/	/	.	.
S=C(NCCSCc1ccc(Cl)cc1Cl)Nc1ccccc1	.	.	?	.
Cc1c(C(=O)Nc2ccc(OC(F)(F)F)cc2)sc2nc3n(c(=O)c12)CCC3	.	.	10.3µM	.
c1ccc2c(c1)[nH]c1c(N3CCC4(CC3)OCCO4)ncnc12	.	.	13µM	.
COc1ccc(-c2cncnc2N)cc1OC	.	.	/	/
SMILES	Nrf2 activator	IL2 activator	Nrf2 inh	A549 tox
Cc1ccc(-c2c(C)n3c4c(=O)n(C)c(=O)n(C)c4nc3n2CCCO)cc1	.	/	18.4µM	.
CCNc1nc(-c2sc(NC(=O)C(C)(C)C)nc2C)c(-n2cc(-c3ccccc3)nn2)s1	.	.	/	/
CN(c1ccccc1)S(=O)(=O)c1nnc(NC(=O)c2ccco2)s1	.	.	7.31µM!	.
c1ccc2c(c1)OCc1cn[nH]c1-2	.	.	.	?
Cc1ccc(C)c(NC(=O)COC(=O)c2cccc3c2C(=O)c2ccccc2C3=O)c1	.	.	13µM	.
Cc1ccc(Oc2c(C)nc(-c3ccccc3)[nH]c2=O)cc1	.	.	?	.
O=C(CSc1nc2ccccc2c(=O)[nH]1)N1CCN(S(=O)(=O)c2ccccc2)CC1	.	.	.	.

High-throughput results (PubChem)
